# In article doi:10.1101/2024.03.05.583629:
# Target: pT7_6His-AlfaTag-HOXD13 (human, UniProt P35453 263-343)
# Assay: PADIT-seq
# Details: dsDNA, one strand shown
# pT7_6His-AlfaTag-HOXD13, sequence (P35453 263-343): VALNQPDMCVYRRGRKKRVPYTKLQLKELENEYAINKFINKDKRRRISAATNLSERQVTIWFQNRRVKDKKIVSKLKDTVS
sequence,measurement,value
CTCGAGGATATCAAGATCTGGCCTCGGCCTTTTAGCTGGAACCTCTAGCTAGCCGACTCACTATAGGGATAATCGCCCTGAGCAAAGACC,binding signal,-0.366 ± 0.11 log2FC
CTCGAGGATATCAAGATCTGGCCTCGGCTTCATAAAAGGAACCTCTAGCTAGCCGACTCACTATAGGGATAATCGCCCTGAGCAAAGACC,binding signal,2.49 ± 0.0838 log2FC
CTCGAGGATATCAAGATCTGGCCTCGGCGACTTAAAAGGAACCTCTAGCTAGCCGACTCACTATAGGGATAATCGCCCTGAGCAAAGACC,binding signal,0.297 ± 0.0744 log2FC
CTCGAGGATATCAAGATCTGGCCTCGGCGTTTTACGCGGAACCTCTAGCTAGCCGACTCACTATAGGGATAATCGCCCTGAGCAAAGACC,binding signal,2.22 ± 0.0821 log2FC
CTCGAGGATATCAAGATCTGGCCTCGGCCGCCCAATAGGAACCTCTAGCTAGCCGACTCACTATAGGGATAATCGCCCTGAGCAAAGACC,binding signal,-0.536 ± 0.118 log2FC
CTCGAGGATATCAAGATCTGGCCTCGGCCTTTTAGGTGGAACCTCTAGCTAGCCGACTCACTATAGGGATAATCGCCCTGAGCAAAGACC,binding signal,0.366 ± 0.0957 log2FC
CTCGAGGATATCAAGATCTGGCCTCGGCAATATAAAAGGAACCTCTAGCTAGCCGACTCACTATAGGGATAATCGCCCTGAGCAAAGACC,binding signal,2.41 ± 0.0826 log2FC
CTCGAGGATATCAAGATCTGGCCTCGGCTTTTTATGGGGAACCTCTAGCTAGCCGACTCACTATAGGGATAATCGCCCTGAGCAAAGACC,binding signal,3.53 ± 0.0874 log2FC
CTCGAGGATATCAAGATCTGGCCTCGGCCAATGGGCGGGAACCTCTAGCTAGCCGACTCACTATAGGGATAATCGCCCTGAGCAAAGACC,binding signal,-0.903 ± 0.11 log2FC
CTCGAGGATATCAAGATCTGGCCTCGGCCGAGTAAAAGGAACCTCTAGCTAGCCGACTCACTATAGGGATAATCGCCCTGAGCAAAGACC,binding signal,0.186 ± 0.114 log2FC
CTCGAGGATATCAAGATCTGGCCTCGGCTTCTTAAAAGGAACCTCTAGCTAGCCGACTCACTATAGGGATAATCGCCCTGAGCAAAGACC,binding signal,0.549 ± 0.0953 log2FC
CTCGAGGATATCAAGATCTGGCCTCGGCTGATGGGCGGGAACCTCTAGCTAGCCGACTCACTATAGGGATAATCGCCCTGAGCAAAGACC,binding signal,-0.976 ± 0.109 log2FC
CTCGAGGATATCAAGATCTGGCCTCGGCTCGCTAAAAGGAACCTCTAGCTAGCCGACTCACTATAGGGATAATCGCCCTGAGCAAAGACC,binding signal,0.138 ± 0.111 log2FC
CTCGAGGATATCAAGATCTGGCCTCGGCACGGTAAAAGGAACCTCTAGCTAGCCGACTCACTATAGGGATAATCGCCCTGAGCAAAGACC,binding signal,0.528 ± 0.077 log2FC
CTCGAGGATATCAAGATCTGGCCTCGGCTTTTTACGGGGAACCTCTAGCTAGCCGACTCACTATAGGGATAATCGCCCTGAGCAAAGACC,binding signal,3.16 ± 0.0883 log2FC
CTCGAGGATATCAAGATCTGGCCTCGGCTGCTTAAAAGGAACCTCTAGCTAGCCGACTCACTATAGGGATAATCGCCCTGAGCAAAGACC,binding signal,0.659 ± 0.091 log2FC
CTCGAGGATATCAAGATCTGGCCTCGGCAATTGGGCGGGAACCTCTAGCTAGCCGACTCACTATAGGGATAATCGCCCTGAGCAAAGACC,binding signal,-0.563 ± 0.097 log2FC
CTCGAGGATATCAAGATCTGGCCTCGGCGTTTTATATGGAACCTCTAGCTAGCCGACTCACTATAGGGATAATCGCCCTGAGCAAAGACC,binding signal,3.04 ± 0.0717 log2FC
CTCGAGGATATCAAGATCTGGCCTCGGCTGACTAAAAGGAACCTCTAGCTAGCCGACTCACTATAGGGATAATCGCCCTGAGCAAAGACC,binding signal,-0.535 ± 0.11 log2FC
CTCGAGGATATCAAGATCTGGCCTCGGCATTTTAATTGGAACCTCTAGCTAGCCGACTCACTATAGGGATAATCGCCCTGAGCAAAGACC,binding signal,2.74 ± 0.0827 log2FC
CTCGAGGATATCAAGATCTGGCCTCGGCGCCTTAAAAGGAACCTCTAGCTAGCCGACTCACTATAGGGATAATCGCCCTGAGCAAAGACC,binding signal,0.578 ± 0.0742 log2FC
CTCGAGGATATCAAGATCTGGCCTCGGCACATTAAAAGGAACCTCTAGCTAGCCGACTCACTATAGGGATAATCGCCCTGAGCAAAGACC,binding signal,2.06 ± 0.09 log2FC
CTCGAGGATATCAAGATCTGGCCTCGGCCCGCTAAAAGGAACCTCTAGCTAGCCGACTCACTATAGGGATAATCGCCCTGAGCAAAGACC,binding signal,-0.398 ± 0.11 log2FC
CTCGAGGATATCAAGATCTGGCCTCGGCGCGTGGAGCGGAACCTCTAGCTAGCCGACTCACTATAGGGATAATCGCCCTGAGCAAAGACC,binding signal,-0.893 ± 0.118 log2FC
CTCGAGGATATCAAGATCTGGCCTCGGCCTTTTACCCGGAACCTCTAGCTAGCCGACTCACTATAGGGATAATCGCCCTGAGCAAAGACC,binding signal,-0.00238 ± 0.0891 log2FC
CTCGAGGATATCAAGATCTGGCCTCGGCCTTTTAGTAGGAACCTCTAGCTAGCCGACTCACTATAGGGATAATCGCCCTGAGCAAAGACC,binding signal,1.19 ± 0.0808 log2FC
